# Only some compounds are listed: those with a hit (about 19% of all), similar ones and a draw of the others.
# DT40 TDP1 no CPT: qHTS for Inhibitors of human tyrosyl-DNA phosphodiesterase 1 (TDP1): qHTS in cells in absence of CPT; DT40 Tdp1-/- hTDP1 cells, no CPT, ATP luminescence, 48 h; Potency, µM (titrated, usually from 46.2 µM), without a hit: top-dose activity change, negative = growth inhibition, actives largely listed as inhibitors; 420,000 compounds, 15% hits; AID 686978, 2013; also: potency is read from the fitted curve at half-maximal effect; nearly all actives have a fitted effect of over 55% in size
#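 Readout: luminescence from CellTiter-Glo after 30 min in the dark at RT. Cells: DT40 Tdp1-/- with stable hTDP1, 400/well. Exposure: compounds alone, ≥48 hr, 37 °C.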
# TDP1 cell CPT: growth inhibition of DT40 Tdp1-/-;hTDP1 cells with camptothecin (screen for TDP1 inhibitors); chicken DT40 Tdp1-/-;hTDP1 cells + 20 nM CPT, ATP luminescence, 48 h; Potency, µM (titrated, usually from 46.2 µM), for the others: top-dose activity change, negative = growth inhibition, actives largely listed as inhibitors; 420,000 compounds, 12% hits; AID 686979; also: potency is read from the fitted curve at half-maximal effect; nearly all actives have a fitted effect of over 55% in size
#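 Cell growth measured by CellTiter-Glo luminescence after a minimum 48 h, 37 C compound exposure with 20 nM CPT in Tdp1-knockout DT40 cells stably expressing hTDP1, seeded 400/well; qHTS titration format.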
# TDP1 block: inhibitors of human tyrosyl-DNA phosphodiesterase TDP1; Potency, µM (series often up to 130 µM), without a hit: at the highest dose activity change, negative = inhibition, hits mostly inhibitors; recombinant TDP1, AlphaScreen DNA substrate cleavage; 350,000 compounds, 0.28% hits; also: potency is read from the fitted curve at half-maximal effect; nearly all actives have a fitted effect of over 40% in size
# Target sequence (Q9NUW8 whole entry, looked up): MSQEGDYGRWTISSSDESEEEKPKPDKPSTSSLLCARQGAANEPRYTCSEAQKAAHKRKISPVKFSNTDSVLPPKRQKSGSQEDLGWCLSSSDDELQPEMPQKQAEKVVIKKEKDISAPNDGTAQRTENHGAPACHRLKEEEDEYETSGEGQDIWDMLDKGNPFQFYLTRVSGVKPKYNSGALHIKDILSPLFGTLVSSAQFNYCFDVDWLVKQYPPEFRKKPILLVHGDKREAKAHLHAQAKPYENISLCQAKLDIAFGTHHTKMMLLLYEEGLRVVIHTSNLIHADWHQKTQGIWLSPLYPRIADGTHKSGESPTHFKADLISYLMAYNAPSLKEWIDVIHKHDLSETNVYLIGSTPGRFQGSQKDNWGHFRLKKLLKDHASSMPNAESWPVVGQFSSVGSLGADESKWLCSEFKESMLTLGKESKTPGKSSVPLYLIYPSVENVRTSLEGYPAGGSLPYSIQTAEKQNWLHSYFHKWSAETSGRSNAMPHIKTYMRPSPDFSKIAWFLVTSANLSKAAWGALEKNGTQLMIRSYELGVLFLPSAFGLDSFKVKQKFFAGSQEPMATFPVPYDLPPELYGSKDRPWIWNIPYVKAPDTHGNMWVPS
#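 Here, a 5' biotin and 3' phosphotyrosine-FITC DNA oligonucleotide reports Tdp1 activity: intact substrate bridges AlphaScreen beads, while cleavage leaves a 3' phosphate and drops signal. All incubations at room temperature.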
# Giardia killer: kills Giardia lamblia; 340,000 compounds, 0.15% hits; Giardia lamblia trophozoite viability; activity change, % at 7.66 µM, hits read low; AID 540267; in the data active = activity change below about -80%; inconclusive = between about -30% and that limit;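 also: parasites exposed to compound for two days anaerobically before the ATP read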
#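 Media and compound were dispensed first, then trophozoites at 100 cells/well; plates sat 48 hrs at 37 deg C without oxygen before ATP luminescence reagent was added and read after 15-30 min at room temperature.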
# ELG1 repair inh: inhibitors of ELG1-dependent DNA repair in HEK293T cells. HEK293T ELG1-luciferase reporter, luminescence, 16 h; DNA damage induced by 5-fluorouridine. Potency, µM (highest dose often 46.1 µM), without a hit: top-dose activity change, negative = inhibition, hits mostly inhibitors. 330,000 compounds, 2.3% hits. AID 504467; also: potency is read from the fitted curve at half-maximal effect; nearly all actives have a fitted effect of over 55% in size
#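 Reporter activity after DNA damage by 5-fluorouridine is monitored. Compound-treated cells incubate 16 hr at 37 °C, then ONE-Glo is added for 30 min before luminescence reading.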
# IL-1B inflam inh: blocks inflammasome-driven IL-1 beta release; THP-1 LPS/ATP IL-1B secretion, AlphaLISA, 16 h; stronger effect = lower value; activity change, % at 57.5 µM; 360,000 compounds, 4.7% hits; in the data active = activity change below about -50%; inconclusive = mostly about -30% to -49%
#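 THP-1 cells pretreated 1 hr with compounds (up to 57.5 uM final), then stimulated with LPS (250 ng/mL final) plus ATP (1.25 mM final); secreted IL-1B measured by AlphaLISA after 16 hr, decreased signal indicating inhibition.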
# Active calls of the source: *; ? = inconclusive; . = not tested or not shown; [ ] = remark or other dose. Unless noted, calls follow the shape of the dose curve; as a rule, active = well fitted curve in the direction sought with a large enough effect; inconclusive = small, poorly fitted or top-dose-only effect, or another doubt; inactive = no such curve, though single readings can be large; an effect the other way counts as inactive or inconclusive. % is scaled to controls: 0 for no effect and ±100 for the full control effect.
SMILES,DT40 TDP1 no CPT,TDP1 cell CPT,TDP1 block,Giardia killer,ELG1 repair inh,IL-1B inflam inh
CCOC(=O)c1c(C)[nH]c(CCC(=O)Nc2ccc(C)c(F)c2)c1C,15µM*,21µM*,5%,.,.,.
COC(=O)c1ccccc1C[C@]1(C(=O)OC)C=C[C@H](C)[C@@H](c2ccccc2)N1C(=O)C(F)(F)F,.,.,4%,.,.,.
CC(=O)C1=C(O)C(CSCc2ccccc2)N(C)C1=O (centres undefined),?,-21%,.,12,.,17
COc1ccccc1CNC(=O)c1ccc2c(c1)N(Cc1ccc(C)cc1)CCS2,?,16µM*,6%,.,.,.
COc1ccc([N+](=O)[O-])cc1N(CC(O)CN(CC(C)C)CC(C)C)S(=O)(=O)c1ccccc1 (centres undefined),21µM*,?,-4%,-2,7%,?
COc1cc2nc(Nc3cccc(C)c3)nc(N)c2cc1OC,3.3µM*,12µM*,-2%[12.3 µM],.,.,.
COc1ccc(OC2C(=O)N(c3cc(C)ccc3C)C2c2ccc(OC)c(OC)c2)cc1 (centres undefined),?,?,2%,7,18µM*,0
CCOc1ccc(C(C)=O)cc1CN1C(=O)NC2(CCCCCCC2)C1=O,?,?,-3%,-3,-3%,15
COc1ccccc1C(=O)NCCc1csc(-c2ccc(C(F)(F)F)cc2)n1,?,?,1%,.,.,.
COc1ccccc1C(=O)N1CCCC(c2nc(-c3cc(OC)c(OC)c(OC)c3)no2)C1 (centres undefined),?,-18%,0%,-22,7.3µM*,7
O=C(COc1ccc(Br)cc1)NCCCN1CCCC1=O,24%,-10%,1%,-18,26%,24
COc1cc(C(=O)NNC(=O)c2cc(C)[nH]n2)cc(OC)c1OC,-14%,-5%,5%,-10,2%,-3
O=C(CCc1ccccc1)NNC(=O)c1cc(Cl)ccc1O,23µM*,?,.,0,?,74
NC(=O)c1ccccc1OCC(=O)NS(=O)(=O)c1ccc(Cl)cc1,-1%,-6%,1%,-1,0%,11
COC(=O)[C@@]1(Cc2ccc(OC)cc2)[C@@H]2[C@@H](CC(=O)[C@H]2CC(=O)C(=O)N2CCCC2)CN1C(=O)c1ccccc1,.,.,7%,.,.,.
COCCNC(=O)/C(C#N)=C/C=C/c1ccccc1[N+](=O)[O-],7.3µM*,10µM*,4%,-3,?,-107*
CCCN1C(=O)/C(=C\C=C2/Sc3ccccc3N2CC)SC1=S,.,.,5%,.,5%,.
COc1ccc(C(=O)c2sc3nc(-c4ccccc4)ccc3c2N)cc1,-53%,-54%,2%,-12,3%,-26
Cc1cc(N2CCCCC2)nc2ccc(NC(=O)c3cccc(F)c3)cc12,7.3µM*,7.3µM*,6%,.,.,.
CN(C(=O)c1ccc(NC(=O)Cc2cccc(NC(=O)C3CCCN(C(=O)CCc4ccccc4)C3)c2)cc1)C1CC1 (centres undefined),?,?,.,-17,.,8
CN1CCN(S(=O)(=O)c2cccc(C(=O)N(Cc3ccccc3)c3ccccc3)c2)CC1,?,?,.,-3,.,4
Cc1ccc(Cc2c(-c3cccc(Br)c3)nc3c(Cl)cc(C(F)(F)F)cn23)cc1,16µM*,1%,.,.,.,28
Cc1cc(C)nc(NC(N)=NC(C)c2ccccc2)n1 (centres undefined),16µM*,?,-2%,23,?,?
CCOC(=O)C(CC)/C(C)=N\NC(=O)c1ccccc1O (centres undefined),23µM*,16µM*,-1%,-8,18%,36
C#CCN1C(=O)C(O)(CC(=O)/C=C/c2ccco2)c2ccccc21 (centres undefined),3.7µM*,5.8µM*,-2%,-2,-13%,6
